Assay results as given in PubChem BioAssay (NCATS).
Results filed as inconclusive are left out. Unmarked numbers belong to inactive results. Calls of active or inactive are those of the source. The call rests on the fitted dose curve; in most records, active means well fitted activation curve with a large enough effect; inconclusive means small, poorly fitted or top-dose-only effect; inactive means flat fitted curve, though single readings scatter.

Experiment: qHTS for Activators of Parkin Expression: LOPAC Validation Assay (NLuc Reporter) (AID 720572;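 further: 0% = DMSO and 100% = positive control compound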)
Details: Parkin promoter NanoLuc reporter cells, luminescence, percent of positive control, DMSO as zero; series mostly up to 46.1 µM; activation: at the top concentration
Source text: Parkin is an E3 ubiquitin ligase localized in the cytosol of cells expressed in many tissues, including brain, skeletal muscle, heart and liver tissues. One hour after stress induction by mitochondrial uncouplers (which mimic mitochondria damage by decreasing the mitochondrial inner membrane electrochemical gradient that is used to produce ATP), Parkin translocates from the cytosol to mitochondria in many cultured cell types, including neurons and HeLa cells. Administration of other mitochondrial poisons, such as Paraquat and azide in cells lacking mitochondrial DNA (mtDNA), induces Parkin translocation to mitochondria. […] It was proposed that Parkin (together with Pink1) mediates a mitochondrial quality control pathway to maintain organelle population fidelity by removing damaged mitochondria. Understanding the normal physiologic role of Parkin (and Pink1) may uncover novel treatment strategies for sporadic Parkinson's disease patients with mutation in these genes.
A cell based qHTS in 1536 well format was developed assess modulation of Parkin expression using a neuronal cell line that stably expresses a stably expresses a luminescent coincidence reporter (FLuc and NLuc reporters) behind the Parkin promoter. The LOPAC library is used to validate the assay for quantitative high-throughput screening. The data herein reports the signal from the NLuc reporter. An increase in this signal = activation of Parkin expression. For this assay , a positive control normalized signal increase corresponding to a high quality qHTS curve class in both luminescent channels is the desired outcome for this assay.
NIH Chemical Genomics Center [NCGC]
NIH Molecular Libraries Probe Centers Network [MLPCN]
Assay Submitter (PI): Richard Youle, National Institute of Neurological Disorders and Strokes (NINDS), NIH
[1] Narendra, D., et al., Parkin is recruited selectively to impaired mitochondria and promotes their autophagy. J Cell Biol, 2008. 183(5): p.
[2] Suen, D.F., et al., Parkin overexpression selects against a deleterious mtDNA mutation in heteroplasmic cybrid cells. Proc Natl Acad Sci U S A, 2010. […] 11835-40.
[3] Cheng K, Inglese J. A coincedence reporter-gene system for high-throughput screening. Nat Methods. 2012: 9(10);937
Five microliters (1,500 cells/well) of the Parkin coincidence reporter cells were seeded to 1536 well assay plates (Greiner Catalog # 789173-F) and incubated at 37 C, 5% CO2 for 24 hours. Compounds (23 nL) were pinned using the Kalypsys robotic system equipped with 1536 pin head adaptor in 7-point dose response. The assay plates were incubated for additional 24 hr at 37 C, 5% CO2 followed by a volume reduction in each well to 2 uL using an automated plate washer/aspirator. Following the volume reduction,2 uL of FLuc detection reagent and plates were incubated for 10 minutes at room temperature. The FLuc luminescence signal was obtained using the PerkinElmer ViewLux plate imager and then 2 uL of NanoLuc detection reagent was added to the plates. After another 10 minute incubation, NanoLuc signal was obtained using the PerkinElmer ViewLux plate imager as before. Data from each channel was normalized to DMSO (neutral control) and the positive control compounds (100%).

Compound | activation [%] | outcome
C=C(C)[C@H]1CN[C@H](C(=O)O)[C@H]1CC(=O)O | 0.513 | –
CCC1(c2ccc(N)cc2)CCC(=O)NC1=O (stereo not given) | -3.49 | –
O=C(O)CCCc1ccc(N(CCCl)CCCl)cc1 | -7.53 | –
NCCc1ccc(O)cc1 | -1.72 | –
CC(C)N(CCC(C(N)=O)(c1ccccc1)c1ccccn1)C(C)C (stereo not given) | – | inactive
O=C(CCCN1CCC2(CC1)C(=O)NCN2c1ccccc1)c1ccc(F)cc1 | -1.75 | –
CC(C)c1cccc(C(C)C)c1O | -2.84 | –
CCCCC/C=C\C/C=C\C/C=C\C/C=C\CCCC(=O)NCC(=O)O | -0.353 | –
Cc1ncsc1CCCl | -1.76 | –
COc1ccc2c(c1OC)C(=O)O[C@H]2[C@@H]1c2cc3c(cc2CCN1C)OCO3 | 2.59 | –
CC(C)(C)NCC(O)c1ccccc1Cl (stereo not given) | 0.846 | –
CC(NC(C)(C)C)C(=O)c1cccc(Cl)c1 (stereo not given) | 3 | –
CN1C(=O)CCS(=O)(=O)C1c1ccc(Cl)cc1 (stereo not given) | -2.74 | –
O=P1(N(CCCl)CCCl)NCCCO1 (stereo not given) | -5.9 | –
O=c1[nH]oc2c1CCNC2 | 1.22 | –
